Drawing on PubChem BioAssay (Tox21), this text covers Potency for 33 compounds.

Records with an inconclusive call do not appear. Where a call stands in place of a potency, no number is given. Calls of active or inactive are those of the source. The call rests on the fitted dose curve. Bridge positions count the residues as written; N and C are the ends. Square brackets hold non-standard residues; d marks the D form. Peptide text beside a SMILES is read from it. hArg = N=C(N)NCCCC[C@H](N)C(=O)O; Mpa = O=C(O)CCS

The nature of this assay: p53 small molecule agonists, cell-based qHTS assay with human liver microsomes (AID 1963577). The procedure, abridged: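 p53RE-bla reporter cells were pre-incubated 5 h at 37 C, then treated with compounds plus human liver microsomes (0.5 mg/mL final) and NADPH (0.5 mg/mL final) for 16 h at 37 C. Beta-lactamase activity was read by LiveBLAzer fluorescence after 2 h at room temperature.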
In general terms: Quantitative high-throughput screening tests each substance at several concentrations.

As for `C[Si](C)(C)C`, the Potency result was “inactive”. In the case of `CC(=O)Oc1ccc(C2(c3ccc(OC(C)=O)cc3)Oc3ccccc3NC2=O)cc1` it was “inactive”; in that of `COc1cc(NS(=O)(=O)c2ccc(N)cc2)nc(C)n1`, “inactive”. As to `Cc1cc(C)c(C)c(C)c1`, the Potency result was “inactive”.

Turning to `O=C=NC1CCC(CC2CCC(N=C=O)CC2)CC1` (stereo not drawn), the Potency result is “inactive”.

Turning to `COc1nccnc1CC(C)C`, the Potency entry was “inactive”. In the case of `CC[C@]1(O)C[C@H]2CN(CCc3c([nH]c4ccccc34)[C@@](C(=O)OC)(c3cc4c(cc3OC)N(C=O)[C@H]3[C@@](O)(C(=O)OC)[C@H](OC(C)=O)[C@]5(CC)C=CCN6CC[C@]43[C@@H]65)C2)C1` it was “inactive”; in that of `COCCOC(=O)CC#N`, “inactive”. In the case of `CNC(=S)NN` it was “inactive”; in that of `O=C(O)Cc1cc(I)c(Oc2cc(I)c(O)c(I)c2)c(I)c1`, “inactive”. In the case of `c1ccc(C[n+]2cccc3ccccc32)cc1` it was “inactive”; in that of `O=C(Cl)c1cc(Cl)cc(Cl)c1`, “inactive”. On to `CS(=O)(=O)CCNCc1ccc(-c2ccc3ncnc(Nc4ccc(OCc5cccc(F)c5)c(Cl)c4)c3c2)o1`, for which the Potency result was “inactive”. In the case of `CC1=CCCC(C)(C)C12CCC(C)O2` (stereo not drawn) it was “inactive”.

As for `Nc1ccc(F)cc1F`, the Potency entry was “inactive”. In the case of `C=CC(=O)OCC(C)OCC(C)OCC(C)OC(=O)C=C` (stereo not drawn) it was “inactive”; in that of `O=C(/C=C/c1ccc(O)c(O)c1)O[C@@H]1C[C@@](OC(=O)/C=C/c2ccc(O)c(O)c2)(C(=O)O)C[C@@H](O)[C@@H]1O`, “inactive”. In the case of `O=C1c2ccccc2-c2ccccc21` it was “inactive”; in that of `CC1=Nc2ccccc2C1(C)C`, “inactive”. In the case of `COC(=O)Nc1nc2ccc(C(=O)C3CC3)cc2[nH]1` it was “inactive”; in that of `Cc1cc(C2CCCCC2)n(O)c(=O)c1`, “inactive”; in that of `O=C(OCCc1ccccc1)c1ccccc1`, “inactive”. Consider `COc1ccc(NC(=O)CC(C)=O)cc1`, for which the Potency result is “inactive”. In the case of `CCO[Si](CC(C)C)(OCC)OCC` it was “inactive”; in that of `CCOc1ccc(O)cc1`, “inactive”; in that of `NC(=O)[C@@H]1CSSCCC(=O)N[C@@H](CCCCN=C(N)N)C(=O)NCC(=O)N[C@@H](CC(=O)O)C(=O)N[C@@H](Cc2c[nH]c3ccccc23)C(=O)N2CCC[C@H]2C(=O)N1` ([Mpa][hArg]GDWPC-NH2; disulfide 1-7), “inactive”.

For the compound `Nc1ccc(N)c2ccccc12`, the Potency entry is “inactive”. In the case of `CC[N+](C)(CC)CC` it was “inactive”; in that of `Cc1ccc(O)c(C(=O)c2ccccc2)c1`, “inactive”; in that of `CC(CN=Cc1ccccc1O)N=Cc1ccccc1O` (stereo not drawn), “inactive”. In the case of `O=C(O)CCCl` it was “inactive”; in that of `CCc1c(C)[nH]c2c1C(=O)C(CN1CCOCC1)CC2` (stereo not drawn), “inactive”; in that of `Nc1nc(N)c2nc(CNc3ccc(C(=O)N[C@@H](CCC(=O)O)C(=O)O)cc3)cnc2n1`, “inactive”.
